{
  "source": "paper PMC4336329",
  "about": "(PLoS ONE, 2015)",
  "note": "Out of some 310,000 compounds screened, about 14,000 (4.5%) showed an effect of 50% or more. Effects have a minus sign here. Many of the other results were omitted from the sample, so strong results are more common in it than they were.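 Note: peak tail current of the secondary pulse compared with the same well before compound.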",
  "data": [
    {"target": "human ether-à-go-go-related gene (hERG) potassium channel (human, UniProt Q12809)", "sequence (Q12809 whole entry, looked up)": "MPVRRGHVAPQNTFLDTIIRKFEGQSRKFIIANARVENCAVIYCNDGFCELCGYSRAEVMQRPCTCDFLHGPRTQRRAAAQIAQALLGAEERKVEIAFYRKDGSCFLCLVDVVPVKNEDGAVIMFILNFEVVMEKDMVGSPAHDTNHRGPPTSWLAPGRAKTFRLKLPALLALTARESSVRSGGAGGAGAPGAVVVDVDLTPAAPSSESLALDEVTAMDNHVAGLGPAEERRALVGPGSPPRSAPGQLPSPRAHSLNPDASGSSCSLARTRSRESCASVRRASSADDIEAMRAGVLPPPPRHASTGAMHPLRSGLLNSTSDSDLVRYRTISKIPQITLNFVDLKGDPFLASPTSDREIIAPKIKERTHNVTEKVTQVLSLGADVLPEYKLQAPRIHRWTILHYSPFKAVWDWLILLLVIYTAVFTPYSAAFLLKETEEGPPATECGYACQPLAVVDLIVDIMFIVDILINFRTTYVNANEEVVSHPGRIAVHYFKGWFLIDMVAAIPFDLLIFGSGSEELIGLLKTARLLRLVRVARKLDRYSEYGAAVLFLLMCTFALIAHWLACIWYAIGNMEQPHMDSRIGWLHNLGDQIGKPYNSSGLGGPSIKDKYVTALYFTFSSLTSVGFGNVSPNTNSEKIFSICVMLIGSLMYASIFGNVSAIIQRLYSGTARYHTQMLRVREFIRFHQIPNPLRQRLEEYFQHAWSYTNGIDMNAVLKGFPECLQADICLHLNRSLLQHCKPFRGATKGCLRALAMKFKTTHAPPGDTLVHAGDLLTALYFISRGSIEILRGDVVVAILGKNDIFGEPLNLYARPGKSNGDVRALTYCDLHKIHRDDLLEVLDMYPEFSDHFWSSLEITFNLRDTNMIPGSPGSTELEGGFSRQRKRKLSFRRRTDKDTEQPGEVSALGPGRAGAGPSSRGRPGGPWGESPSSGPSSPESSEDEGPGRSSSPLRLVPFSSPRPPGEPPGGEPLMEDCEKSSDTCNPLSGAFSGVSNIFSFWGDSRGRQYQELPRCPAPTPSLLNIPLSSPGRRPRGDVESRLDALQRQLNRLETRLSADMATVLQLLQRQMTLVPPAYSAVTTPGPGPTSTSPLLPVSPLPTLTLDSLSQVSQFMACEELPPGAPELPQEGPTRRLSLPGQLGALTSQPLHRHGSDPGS", "experiment": "primary screen, population patch clamp on CHO cells stably expressing hERG; higher = less effect of the substance", "units": {"hERG current change (%, negative = inhibition) at 10uM": "%"}, "values": [
      {"smiles": "O=C(Nc1nccs1)C(c1ccccc1)N1CCCC1", "note": "(centres unmarked)", "hERG current change (%, negative = inhibition) at 10uM": -7.89},
      {"smiles": "Cn1c(N)c(C(=O)COC(=O)C2CCCC2)c(=O)n(C)c1=O", "hERG current change (%, negative = inhibition) at 10uM": -20.6},
      {"smiles": "CC(Sc1nc(N)cc(=O)[nH]1)C(=O)NC1CCCCC1", "note": "(centres unmarked)", "hERG current change (%, negative = inhibition) at 10uM": -4},
      {"smiles": "COCCNC(=O)C1(C)C=CC2(CCCCC2)N1C(=O)c1ccccc1", "note": "(centres unmarked)", "hERG current change (%, negative = inhibition) at 10uM": 5.19},
      {"smiles": "CC(=O)Nc1ccc(S(=O)(=O)N2CCCC(C(=O)N3CCN(c4ccccc4)CC3)C2)cc1", "note": "(centres unmarked)", "hERG current change (%, negative = inhibition) at 10uM": -50.9},
      {"smiles": "CCC(C)NC(=O)c1cn(CC)c2ccc(S(=O)(=O)N(C)C)cc2c1=O", "note": "(centres unmarked)", "hERG current change (%, negative = inhibition) at 10uM": 1.45},
      {"smiles": "Cc1nnc(SCC(=O)Nc2ccc3c(c2)OCCO3)s1", "hERG current change (%, negative = inhibition) at 10uM": 16.9},
      {"smiles": "CCCOP(=O)(c1ccc(N(C)C)cc1)C(O)c1ccc(Cl)cc1", "note": "(centres unmarked)", "hERG current change (%, negative = inhibition) at 10uM": 9.5},
      {"smiles": "[Br-].c1ccc(-c2c[n+]3c(n2-c2ccccc2)CCC3)cc1", "hERG current change (%, negative = inhibition) at 10uM": -3.72},
      {"smiles": "Brc1cc2c(cc1/C=N/Nc1nc(N3CCOCC3)nc(N3CCOCC3)n1)OCO2", "hERG current change (%, negative = inhibition) at 10uM": -5},
      {"smiles": "CCCCCc1n[nH]c2c1CCCC2", "hERG current change (%, negative = inhibition) at 10uM": 15.6},
      {"smiles": "CCn1nnc(NC(=O)Cc2ccc(Cl)cc2)n1", "hERG current change (%, negative = inhibition) at 10uM": 3.52},
      {"smiles": "CN(CCCNC(=O)CCC(=O)N1CCOc2ccc(Cl)cc21)Cc1ccccc1", "hERG current change (%, negative = inhibition) at 10uM": -64.1},
      {"smiles": "O=C(COc1ccccc1[N+](=O)[O-])N(Cc1cccc(Br)c1)C1CCS(=O)(=O)C1", "note": "(centres unmarked)", "hERG current change (%, negative = inhibition) at 10uM": -57.8},
      {"smiles": "Cc1cccc(-n2cnc3cc(C(=O)N4CCc5ccccc54)ccc32)c1", "hERG current change (%, negative = inhibition) at 10uM": -61.5},
      {"smiles": "COc1ccc(OCc2nc(C#N)c(NCCCn3ccnc3)o2)cc1", "hERG current change (%, negative = inhibition) at 10uM": -43.4},
      {"smiles": "CCN(Cc1ccccc1)S(=O)(=O)c1ccc(C(=O)N(CCCN(C)C)c2nc3cc4c(cc3s2)OCO4)cc1.Cl", "hERG current change (%, negative = inhibition) at 10uM": -45.2},
      {"smiles": "O=C(Nc1cccc(Cl)c1)N1CCN2C(=O)c3ccccc3C12c1ccccc1", "note": "(centres unmarked)", "hERG current change (%, negative = inhibition) at 10uM": -24.3},
      {"smiles": "Cc1cc(C(=O)N2CCCC(N3CCN(c4ccc(F)cc4)CC3)C2)no1", "note": "(centres unmarked)", "hERG current change (%, negative = inhibition) at 10uM": -37.7},
      {"smiles": "CN(C)CCCN(C(=O)c1ccc(S(=O)(=O)N(C)Cc2ccccc2)cc1)c1nc2cc3c(cc2s1)OCO3.Cl", "hERG current change (%, negative = inhibition) at 10uM": -51.7},
      {"smiles": "CC(=O)NN1C(=O)c2ccccc2NC1c1ccc([N+](=O)[O-])o1", "note": "(centres unmarked)", "hERG current change (%, negative = inhibition) at 10uM": 8.22},
      {"smiles": "CCN(CC(=O)NCc1ccncc1)S(=O)(=O)c1ccccc1", "hERG current change (%, negative = inhibition) at 10uM": 5.51},
      {"smiles": "CC(C)(C)SCCNC(=O)c1ccc(CN2CCc3ccccc3C2)cc1", "hERG current change (%, negative = inhibition) at 10uM": -35.1},
      {"smiles": "C(=C\\c1ccccn1)/c1ccccn1", "hERG current change (%, negative = inhibition) at 10uM": 24.4},
      {"smiles": "O=C(Nc1ccc(CN2CCCCC2)cc1)c1cccc(F)c1", "hERG current change (%, negative = inhibition) at 10uM": -40},
      {"smiles": "Cc1c(C)c2ccc(OC(C)C(=O)NC3CC(C)(C)NC(C)(C)C3)cc2oc1=O", "note": "(centres unmarked)", "hERG current change (%, negative = inhibition) at 10uM": 7.7},
      {"smiles": "CCN(CC)c1ccc(C=C2C(=O)OC3(CCCCC3)OC2=O)cc1", "hERG current change (%, negative = inhibition) at 10uM": 7.76},
      {"smiles": "Cl.Fc1ccc(Cn2nnnc2C(c2ccc(Cl)cc2)N2CCSCC2)cc1", "note": "(centres unmarked)", "hERG current change (%, negative = inhibition) at 10uM": -1.72},
      {"smiles": "CCc1cc(=O)oc2cc(C)cc(OCC(=O)NCc3ccccn3)c12", "hERG current change (%, negative = inhibition) at 10uM": -40},
      {"smiles": "O=C(NCCc1ccc(C(F)(F)F)cc1)C1CC(=O)N(c2ccc3c(c2)OCCO3)C1", "note": "(centres unmarked)", "hERG current change (%, negative = inhibition) at 10uM": -2.97},
      {"smiles": "CC(=O)Oc1ccc(-c2ccc(C(=O)OCC(=O)N(C)CC(=O)Nc3ccccc3Cl)cc2)cc1", "hERG current change (%, negative = inhibition) at 10uM": -68.9},
      {"smiles": "O=C(NCC1CCCO1)c1ccc(COc2ccc(Br)cc2)cc1", "note": "(centres unmarked)", "hERG current change (%, negative = inhibition) at 10uM": -13.7},
      {"smiles": "COc1ccccc1N(CC(=O)NCCSCc1ccccc1)S(C)(=O)=O", "hERG current change (%, negative = inhibition) at 10uM": 4.03},
      {"smiles": "CCn1cc(C(=O)NCc2ccco2)c(=O)c2cc(S(=O)(=O)N3CC(C)CC(C)C3)ccc21", "note": "(centres unmarked)", "hERG current change (%, negative = inhibition) at 10uM": -7.3},
      {"smiles": "O=C(O)c1ccc(N/N=C/c2ccc(-c3ccc(Cl)cc3Cl)o2)cc1", "hERG current change (%, negative = inhibition) at 10uM": 10.7},
      {"smiles": "CC(c1nnnn1C(C)(C)C)N(Cc1cccnc1)Cc1ccccc1Cl", "note": "(centres unmarked)", "hERG current change (%, negative = inhibition) at 10uM": -52.3},
      {"smiles": "COc1ccc2oc(C(=O)NCc3ccccc3CN3CCCC3)c(C)c2c1", "hERG current change (%, negative = inhibition) at 10uM": -66.1},
      {"smiles": "O=C(Nc1ccc(F)cc1)c1cccc(C(=O)Nc2ccc(F)cc2)c1", "hERG current change (%, negative = inhibition) at 10uM": -28.4},
      {"smiles": "CCOCCCNC(=O)c1cc(Sc2ccc(F)cc2)nc2ccccc12", "hERG current change (%, negative = inhibition) at 10uM": -12.4},
      {"smiles": "CCOC(=O)CSc1nnc(CNC(=O)c2ccc(OC)cc2OC)n1-c1ccc(OC)cc1", "hERG current change (%, negative = inhibition) at 10uM": -50.1},
      {"smiles": "O=C(NCCc1ccco1)c1nn(Cc2ccccc2)c(=O)c2ccccc12", "hERG current change (%, negative = inhibition) at 10uM": 10.3},
      {"smiles": "COc1ccc(C(=O)NCC(=O)NCC2(N(C)C)CCCCC2)cc1OC", "hERG current change (%, negative = inhibition) at 10uM": 3.45},
      {"smiles": "O=C(CN1CCN(Cc2ccccc2)CC1)Nc1cccc(Br)c1", "hERG current change (%, negative = inhibition) at 10uM": -51.7},
      {"smiles": "Cc1cccc(C)c1OCC(O)CN1CCc2ccccc2C1.Cl", "note": "(centres unmarked)", "hERG current change (%, negative = inhibition) at 10uM": -64.2},
      {"smiles": "COc1ccc(CNC(=O)C2=CC(c3ccc(OC)c(OC)c3)=NS(=O)(=O)N2C)cc1", "hERG current change (%, negative = inhibition) at 10uM": -21.8},
      {"smiles": "COc1cc(C(=O)N2CCC(c3nc(-c4cccnc4)no3)CC2)cc(OC)c1OC", "hERG current change (%, negative = inhibition) at 10uM": -8.08},
      {"smiles": "Cc1cccn2c(=O)c3cc(C(=O)O)n(C)c3nc12", "hERG current change (%, negative = inhibition) at 10uM": 6.65},
      {"smiles": "Cc1ccc(OCC(=O)N(Cc2cccs2)C2CCS(=O)(=O)C2)cc1", "note": "(centres unmarked)", "hERG current change (%, negative = inhibition) at 10uM": -8.3},
      {"smiles": "O=c1nccc(Nc2ccccc2)[nH]1", "hERG current change (%, negative = inhibition) at 10uM": 16.4},
      {"smiles": "Cc1cc(C(=O)Nc2nc3c(s2)CCCC3)no1", "hERG current change (%, negative = inhibition) at 10uM": -16.8},
      {"smiles": "Cc1ccc(CNC(=O)C2CCCN(c3nc4ccccc4o3)C2)cc1", "note": "(centres unmarked)", "hERG current change (%, negative = inhibition) at 10uM": -1.06},
      {"smiles": "O=C(CCCc1nc2ccccc2s1)N1CCN(S(=O)(=O)c2cccs2)CC1", "hERG current change (%, negative = inhibition) at 10uM": -11.9},
      {"smiles": "O=C(CSc1nc(-c2ccccc2)cc(=O)[nH]1)Nc1ccccc1", "hERG current change (%, negative = inhibition) at 10uM": 18},
      {"smiles": "CO[C@@H]1[C@@H](O[C@@H]2O[C@H](C)[C@@H](O[C@H]3C[C@@](C)(OC(=O)CC(C)C)[C@@H](O)[C@H](C)O3)[C@H](N(C)C)[C@H]2O)[C@@H](CC=O)C[C@@H](C)[C@@H](O)C=CC=CC[C@@H](C)OC(=O)C[C@H]1OC(C)=O", "hERG current change (%, negative = inhibition) at 10uM": -6.51},
      {"smiles": "CCS(=O)(=O)Nc1ccc(C2=NN(C(=O)c3ccccc3)C(c3cccs3)C2)cc1", "note": "(centres unmarked)", "hERG current change (%, negative = inhibition) at 10uM": 4.84},
      {"smiles": "O=C(O)C1(P(=O)(c2ccccc2)c2ccccc2)CCC1", "hERG current change (%, negative = inhibition) at 10uM": -3.46}
    ]}
  ]
}
